# The whole screen tested about 52,000 compounds, of which about 1,700 (3.3%) were called active. Only a selection was taken, and actives are over-represented in it overall. Unmarked numbers belong to inactive results. Rule as the data show it: active = survival mostly below about 52% (no sharp cut-off); inactive = mostly above about 56%.
# Test system: Wild type
# Experiment: S. aureus survival, RN4220 and DeltatarO strains – OD600, teichoic acid synthesis inhibitors, primary screen (AID 463173)
# Conditions: S. aureus RN4220 wild type/DeltatarO growth, OD600, 18 h, stronger effect = lower value, screened at 18.75 µg/mL (by protocol)
row,Structure (SMILES),survival
1,COc1ccc(-c2noc(COc3cc(C)ccc3C)n2)cc1OC,0% (active)
2,COC(=O)c1c(NC(=O)COc2ccc(Cl)cc2)sc(C)c1C,73%
3,Cc1ccc(NC(=O)C(=O)NCCc2csc3nc(-c4ccccc4C)nn23)cc1Cl,82%
4,COc1ccc(CNCc2c(C(=O)O)c(C)n(Cc3ccc(Cl)cc3)c2C)c(OC)c1,101%
5,Cc1ccc(CNC(=O)CSCc2nc(-c3ccc(Cl)cc3)oc2C)cc1,88%
6,Cc1cc(NCCN(C)C)c2ccccc2n1,106%
7,CCOC(=O)CSc1ncnc2sc3c(c12)CCC3,100%
8,COC(=O)c1sc2cccc(F)c2c1S(=O)(=O)N1CCN(c2cccc(C)c2)C(C)C1 (stereo not given),87%
9,CC1Cc2cc(S(=O)(=O)N(C)c3ccc(Br)cc3)ccc2N1C(=O)C1CC1 (stereo not given),106%
10,CCc1ccc(NC(=O)CSc2nc3c(sc4ccccc43)c(=O)n2CCN(CC)CC)cc1,73%
11,COc1ccc(OC)c(NC(=O)CSC2=Nc3ccccc3C3=NC(CCC(=O)NCc4ccco4)C(=O)N23)c1 (stereo not given),70%
12,O=c1sc2ccccc2n1CCCOc1ccccc1,116%
13,COc1ccccc1CNC(=O)c1cc2c(-c3ccc(Cl)cc3)nn(C)c2s1,151%
14,O=S(=O)(Nc1ccc(-c2ccc(N3CCCC3)nn2)cc1)c1ccc(OC(F)(F)F)cc1,-6% (active)
15,COc1ccc(C2c3c(-c4ccc(F)cc4)n[nH]c3C(=O)N2c2ccccc2)cc1OC (stereo not given),134%
16,Cn1nc(-c2ccc(N3CCCCC3)c(NC(=O)c3ccc(Cl)cc3)c2)c2ccccc2c1=O,80%
17,Cc1ccc(NC(=O)/C=C/c2ccccc2Cl)cc1Cl,97%
18,COc1ccc(N2CC(NC(=O)c3ccco3)CC2=O)cc1OC (stereo not given),68%
19,CCOc1cc(C(=O)N(Cc2nc(-c3ccc(C)cc3)no2)C(C)C)cc(OCC)c1OCC,15% (active)
20,Cc1ccc(-c2nc(SCc3ccc(Br)cc3)n3[nH]c(=O)cc3n2)cc1,10% (active)
21,COCCCNc1ncnc2c1cnn2-c1ccc(F)cc1,82%
22,COc1cccc(-c2nn(C)c3sc(C(=O)N4CCN(c5cccc(C)c5)C(C)C4)cc23)c1 (stereo not given),72%
23,Cc1cccc(-c2noc(-c3ccc(N4CCN(C)CC4)c([N+](=O)[O-])c3)n2)c1,-3% (active)

row,Structure (SMILES),survival
1,CC1=C(c2ccc(C)c(C)c2)S(=O)(=O)N=C1N1CCC(C(=O)NCCc2ccc(Cl)cc2)CC1,132%
2,COc1ccccc1CNC(=O)c1ccc(Cn2c(SCc3ccccc3)nc3cccnc32)cc1,10% (active)
3,Cc1cc(C)cc(OC(C)C(=O)Nc2c(C(=O)c3ccccc3)oc3ccccc23)c1 (stereo not given),-1% (active)
4,CC(=O)Nc1ccc(S(=O)(=O)Nc2ccc(-c3cn4c(C)csc4n3)cc2)cc1,69%
5,O=C(CCC1CCCC1)N1CCN(C(=O)Cc2ccccc2)CC1,94%
6,Cc1ccc(C(=O)N2CCC(C(N)=O)CC2)cc1NC(=O)c1nsc2ccccc12,72%
7,Cn1nnnc1SCCNCc1ccccc1OCc1ccc(Cl)cc1Cl,56%
8,O=C(C1CCCN(S(=O)(=O)c2ccc(Br)s2)C1)N1CCN(c2cccc(Cl)c2)CC1 (stereo not given),73%
9,COc1ccc(CCNc2nc(-c3ccc(C)cc3)cc(C(F)F)n2)cc1OC,100%
10,COc1ccc(C(=O)n2nc(-c3ccc(Cl)cc3)nc2NCc2ccco2)cc1,99%
11,COc1cccc(CNC(=O)c2ccc3nc(-c4ccccc4)c(-c4ccccc4)nc3c2)c1OC,71%
12,O=C(Nc1cccc2cccnc12)c1ccc(-c2cccc(Cl)c2)o1,0% (active)
13,CCc1ccccc1N(C)C(=O)c1cc2c(Cl)nc3ccc(C)cc3c2s1,0% (active)
14,CCOc1ccc(-c2cc(CCCC(=O)NCCc3cc(OC)c(OC)c(OC)c3)no2)cc1,59%
15,CCCCNC(=O)CSc1nc2cc3c(cc2c(=O)n1CCCC(=O)NCCc1ccc(OC)c(OC)c1)OCO3,129%
16,COc1ccccc1C(=O)Nc1ccccc1OCc1cc(=O)n2c(C)csc2n1,81%
17,Cc1cccc(C(=O)NCc2nc3ccccc3n2Cc2ccccc2Cl)c1,107%
18,Cc1cc(N2CCC(C)CC2)nc2ccc(NC(=O)CCC(=O)N3CCN(c4cccc(C(F)(F)F)c4)CC3)cc12,64%
19,Cc1cc(C)n(-c2nc3cc(Cl)ccc3nc2Nc2ccc(C)c(F)c2)n1,86%
20,CCOc1ccc(CNC(=O)CSc2c3c(nc4ccc(Cl)cc24)CCCC3)cc1,84%
21,Cc1ccc(-c2csc(=Nc3ccccc3)n2CCCO)cc1,-7% (active)
22,CSc1cccc(NC(=O)C2CCN(S(=O)(=O)c3ccc4[nH]c(=O)ccc4c3)CC2)c1,101%
23,O=C(c1ccc(Cl)cc1)n1nc(-c2ccccc2)nc1NCc1ccco1,24% (active)

row,Structure (SMILES),survival
1,CCCCc1ccc(NC(=O)CSc2nc3ccccc3nc2N2CCCCC2)cc1,41%
2,O=C(Nc1cc(-c2nc3cc(Cl)ccc3o2)ccc1Cl)c1cccs1,79%
3,Cc1ccc(C(C)C)c(OCC(=O)Nc2ccc3c(c2)nc(CCNC(=O)c2ccco2)n3C)c1,88%
4,CCOc1cc(CNCCSc2nnnn2C)ccc1OCc1ccc(Cl)cc1Cl,-5% (active)
5,Cc1cn(C)c(CC(=O)N2CCN(c3cccc(Cl)c3)CC2)c1C(=O)O,78%
6,Cc1cccn2c(=O)c(C(=O)NCCc3ccccc3)cnc12,49%
7,O=C(Nc1ccccc1)c1cccc(N2CCCC2=O)c1,110%
8,COc1ccc(C2CC(=O)c3cc(-c4nc(-c5ccc(Cl)cc5)c(C)s4)c(=O)[nH]c3C2)cc1 (stereo not given),71%
9,O=C(COc1ccccc1)Nc1ccc(C(=O)OCc2cc(=O)n3nc(C4CC4)sc3n2)cc1,64%
10,CN1C(N)=NC(=O)C1(CO)CO,104%
11,COc1cc(C2CC(=O)N(Cc3cccc(F)c3)c3ccccc3S2)cc(OC)c1OC (stereo not given),83%
12,COc1ccc(C2=C/C(=C/c3ccco3)C(=O)O2)cc1,117%
13,CCCCCCn1c(CNC(=O)c2ccccc2)nc2ccccc21,91%
14,Cc1ccc(OC(=O)c2cc(-c3ccc4c(c3)OCCO4)on2)cc1C,-7% (active)
15,O=C(Nc1ccc(O)c(-c2nc3ccccc3o2)c1)c1ccc(Br)cc1,88%
16,Cc1ccccc1NC(=O)c1c(NC(=O)c2ccccc2F)sc2c1CCC(C)C2 (stereo not given),82%
17,CCN(CC)CCOC(=O)c1ccc(NC(=O)c2cc3c(s2)-c2ccccc2OC3)cc1,5% (active)
18,Cc1cccc(NC(=O)c2cc3c([nH]c2=O)CC(c2ccccc2)CC3=O)c1 (stereo not given),-3% (active)
19,CCN1C(=O)c2ccccc2S(=O)c2ccc(C(=O)N3CCN(c4ccccc4)CC3)cc21 (stereo not given),83%
20,CC(C)(C)c1ccc(C(=O)NC2CCNCC2)cc1,108%
21,CC(=O)Nc1c(C)nn(-c2ccccc2)c1N1CCC(C(=O)Nc2cc(F)ccc2F)CC1,63%
22,O=C(Cn1c2ncccc2c(=O)n1-c1ccccc1)NCc1ccccc1,80%
23,COCCCNC(=O)CSc1nc2cc3c(cc2c(=O)n1CCCC(=O)NCc1ccc(OC)cc1)OCO3,70%

row,Structure (SMILES),survival
1,CC1=Nc2ccccc2N=C(C)C1,115%
2,O=C(c1cn(CCOc2ccccc2F)c2ccccc12)C1CCCCC1,3% (active)
3,Cc1cccc(CNC(=O)c2ccc3c(c2)N(C)C(=O)C2CCCCN32)c1 (stereo not given),-3% (active)
4,O=C(O)CCNc1ccc(Cl)cn1,86%
5,COc1cc(CNC(=O)c2cnc3c(-c4cccc(C)c4)c(C)nn3c2C)cc(OC)c1OC,74%
6,CCOc1ccc(NS(=O)(=O)c2ccc3[nH]cc(C(=O)N4CCCCCC4)c(=O)c3c2)cc1,122%
7,O=C(Nc1cccc(Cl)c1)c1cc2c(=O)[nH]c3ccccc3c2s1,63%
8,Cc1ccc(C(=O)Nc2ccccc2)cc1S(=O)(=O)Nc1ccccc1,70%
9,Cc1ccc(C)c(N2CCN(C(=O)C3CCN(Cc4nc(-c5cccc(Cl)c5)oc4C)CC3)CC2)c1,3% (active)
10,Cc1cc(C)c(NC(=O)CSc2ccnc(=O)[nH]2)c(C)c1,74%
11,COc1ccccc1/C=C/c1nc2ccccc2n1C(C)C,2% (active)
12,Cc1cccc(Nc2nc3nonc3nc2Nc2cccc(C)c2C)c1C,102%
13,CCc1ccc(C2NC(=O)c3[nH]nc(-c4cccc(OC)c4)c32)cc1 (stereo not given),74%
14,COc1ccc(OC)c(-c2cc(C(=O)Nc3cccc(Cl)c3C)no2)c1,26%
15,CCc1ccccc1NC(=O)CN1C(=O)COc2ccc(S(=O)(=O)Nc3ccccc3)cc21,64%
16,COc1cc(NC(=O)c2c(C)nn(-c3ccc(F)cc3)c2-n2cccc2)cc(OC)c1,70%
17,COc1ccc(N2CCN(C(=O)Cn3cnc4nc5c(cc4c3=O)CCCC5)CC2)cc1,78%
18,Cc1ccc(CCNC(=O)CCS(=O)(=O)c2cc3c(cc2Cl)NC(=O)CO3)cc1,91%
19,COc1ccc(CNC(=O)c2cc3c(s2)-c2ccccc2OC3)cc1,92%
20,CCc1ccccc1NC(=O)Cn1nnc(C(=O)Nc2ccc(OC)c(OC)c2)c1N,76%
21,Cc1ccc(-n2ncc(C(=O)Nc3ccc4c(c3)OCCO4)c2C2CCN(C(=O)OC(C)(C)C)CC2)cc1C,82%

# From PubChem BioAssay AID463173 (ICCB-Longwood Screening Facility, Harvard Medical School, 2010)
